# Source: the supplement of paper PMC13380429
# What was measured:
# [1] = system: Vero E6 infected with SARS-CoV-2; assay: morphology score (similarity to uninfected cells); higher = more like uninfected cells; conditions: 24 h
# [2] = system: Vero E6 infected with SARS-CoV-2; assay: SARS-CoV-2 infection rate relative to infected DMSO; higher = more infection, active = 60 or less; conditions: 24 h
SMILES,morphology score [1],SARS-CoV-2 infection rate [2]
CCCN1CCO[C@@H]2c3cc(O)ccc3OC[C@H]21 (10 µM),0.173,87% (inactive)
N#Cc1ncccn1 [2-cyanopyrimidine] (10 µM),0.0613,108% (inactive)
O=C(/C=C/c1ccc(CN(CCO)CCc2c[nH]c3ccccc23)cc1)NO [dacinostat] (0.833333 µM),0.00104,104% (inactive)
C[C@@H]1CCCN1CCc1cc2cc(-c3ccc(C#N)cc3)ccc2o1 (10 µM),0.44,80.5% (inactive)
Cn1ncnc1[C@H]1c2n[nH]c(=O)c3cc(F)cc(c23)N[C@@H]1c1ccc(F)cc1 [talazoparib] (0.833333 µM),-0.223,113% (inactive)
COCCOc1ccc(N2CCN(CCn3ncc4c3nc(N)n3nc(-c5ccco5)nc43)CC2)cc1 [preladenant] (10 µM),0.0084,111% (inactive)
CCC[C@@H](NC(=O)N1C(=O)C(CC)(CC)[C@@H]1Oc1ccc(C(=O)N2CCN(C)CC2)cc1)c1ccc2c(c1)OCO2 (10 µM),0.171,109% (inactive)
COc1cc2c(c(OC)c1OC)-c1c(cc3c(c1OC)OCO3)CC(C)C(C)C2 (centres undefined) [schisandrin-B] (10 µM),0.244,99.5% (inactive)
Cc1onc(-c2ccccc2Cl)c1C(=O)N[C@@H]1C(=O)N2[C@@H]1SC(C)(C)[C@@H]2C(=O)O [cloxacillin] (10 µM),0.00481,99.5% (inactive)
CCC(CC)Nc1cc(C)nc(Oc2c(C)cc(C)cc2C)c1C (10 µM),0.248,100% (inactive)
CC1=C(C(=O)O)N2C(=O)[C@@H](NC(=O)[C@H](N)C3=CCC=CC3)[C@H]2SC1 [cephradine] (10 µM),0.0689,106% (inactive)
C/C(=N\NC(=O)[C@@H]1C(=O)NC[C@H]1c1ccccc1)c1cccc(Br)c1 (10 µM),-0.162,112% (inactive)
CC(C)NC(=O)N1CC[C@H](NC2=Nc3cc(F)ccc3N(CC(F)F)c3ccc(Cl)cc32)C1 (0.833333 µM),0.0642,89% (inactive)
Cc1cccc(C)c1NC(=O)CN1CCCCCC1 [pincainide] (10 µM),0.00868,106% (inactive)
CCOC(=O)CNC(=O)[C@@H]1CCCN1C(=O)Cc1ccccc1 (10 µM),-0.0562,104% (inactive)
Clc1ccc2c(NCCNc3ccnc4cc(Cl)ccc34)ccnc2c1 (10 µM),0.0758,108% (inactive)
CCCCN(CC)c1nc(C)nc2c1c(C)c(C)n2-c1c(C)cc(C)cc1C [antalarmin] (10 µM),0.193,93% (inactive)
OCCN1CCN(CCCN2c3ccccc3Sc3ccc(C(F)(F)F)cc32)CC1 [fluphenazine] (0.833333 µM),-0.174,116% (inactive)
CC(C)(C)NCC(O)COc1cccc2[nH]c(=O)[nH]c12 (centres undefined) (10 µM),0.0723,103% (inactive)

SMILES,morphology score [1],SARS-CoV-2 infection rate [2]
Cn1cc(-c2ccc3nnc(Sc4ccc5ncccc5c4)n3n2)cn1 (10 µM),0.144,87% (inactive)
C[C@@H]1[C@H](O)[C@@H](C)/C=C/C=C/C=C/C=C/C=C/C=C/C=C/[C@H](O[C@@H]2O[C@H](C)[C@@H](O)[C@H](N)[C@@H]2O)C[C@@H]2O[C@](O)(C[C@@H](O)C[C@@H](O)[C@H](O)CC[C@@H](O)C[C@@H](O)CC(=O)O[C@H]1C)C[C@H](O)[C@H]2C(=O)O [amphotericin-b] (10 µM),0.132,107% (inactive)
CC(C)(C(=O)O)c1ccc(C(O)CCCN2CCC(C(O)(c3ccccc3)c3ccccc3)CC2)cc1 (centres undefined) [fexofenadine] (10 µM),-0.361,122% (inactive)
OC(CCCN1CCCCC1)(c1ccccc1)c1ccccc1 [diphenidol] (10 µM),-0.109,104% (inactive)
CN1[C@@H]2CC[C@H]1C[C@@H](OC(=O)C(CO)c1ccccc1)C2 (some centres undefined) (10 µM),-0.21,106% (inactive)
O=C(NCNC(=O)NC1C(=O)NC(=O)N1CO)NC1C(=O)NC(=O)N1CO (centres undefined) [imidurea] (10 µM),-0.0758,108% (inactive)
O=C1NC(c2cccc([N+](=O)[O-])c2)=CCN1c1ccccc1O [icilin] (10 µM),0.0675,100% (inactive)
O=C1c2ccc(Nc3ccc(F)cc3F)cc2CCc2ccc(OC[C@H](O)CO)cc21 [skepinone-L] (10 µM),-0.053,113% (inactive)
CNC(=O)c1cccc2cc(Oc3ccnc4cc(OCC5(N)CC5)c(OC)cc34)ccc12 [lucitanib] (10 µM),0.0362,104% (inactive)
N[C@@H](C[C@@H](F)C(=O)O)C(=O)O (10 µM),0.0323,110% (inactive)
CCCC[C@H](NC(C)=O)C(=O)N[C@H]1CC(=O)NCCCC[C@@H](C(=O)O)NC(=O)[C@H](Cc2c[nH]c3ccccc23)NC(=O)[C@H](CCCNC(=N)N)NC(=O)[C@@H](Cc2ccccc2)NC(=O)[C@H](Cc2c[nH]cn2)NC1=O [bremelanotide] (10 µM),0.067,96.5% (inactive)
COc1ccc(C2=N[C@@H](c3ccc(Cl)cc3)[C@@H](c3ccc(Cl)cc3)N2C(=O)N2CCNC(=O)C2)c(OC(C)C)c1 [nutlin-3] (0.833333 µM),0.101,117% (inactive)
C[C@@H](CN1CCC(Cc2ccccc2)CC1)[C@@H](O)c1ccc(O)cc1 (10 µM),0.157,98.5% (inactive)
CCC(=O)O[C@]1(C(=O)CCl)[C@@H](C)C[C@H]2[C@@H]3CCC4=CC(=O)C=C[C@]4(C)[C@@]3(F)[C@@H](O)C[C@@]21C [clobetasol-propionate] (10 µM),0.00072,105% (inactive)
NC(=O)CN1CC(c2ccccc2)CC1=O (centres undefined) [phenylpiracetam] (10 µM),0.175,94% (inactive)
Cc1c(C(=O)NN2CCCCC2)nn(-c2ccc(Cl)cc2Cl)c1-c1ccc(I)cc1 (10 µM),0.254,93% (inactive)
O=C1C(=O)N(Cc2ccc(Cl)c(Cl)c2)c2ccccc21 [apoptosis-activator-II] (10 µM),0.0389,104% (inactive)
CN(C)C(=O)N[C@H]1CC[C@H](CCN2CCN(c3cccc(Cl)c3Cl)CC2)CC1 [cariprazine] (10 µM),-0.0979,113% (inactive)
Cc1c(C)c2c(c(C)c1O)CC[C@@](C)(CCC[C@H](C)CCC[C@H](C)CCCC(C)C)O2 [vitamin-E] (10 µM),-0.299,117% (inactive)

SMILES,morphology score [1],SARS-CoV-2 infection rate [2]
C=CC1=C(C(=O)O)N2C(=O)[C@@H](NC(=O)/C(=N\O)c3csc(N)n3)[C@H]2SC1 [cefdinir] (10 µM),-0.118,107% (inactive)
CO/N=C(\C(=O)N[C@@H]1C(=O)N2C(C(=O)O)=C(CSc3nc(C)c(CC(=O)O)s3)CS[C@H]12)c1csc(N)n1 [cefodizime] (10 µM),0.129,101% (inactive)
CC[C@@]1(O)C(=O)OCc2c1cc1n(c2=O)Cc2c-1nc1cc(F)c(C)c3c1c2[C@@H](N)CC3 [exatecan-mesylate] (0.833333 µM),0.0535,110% (inactive)
Cc1cc(C)c(S(=O)(=O)Nc2cccc(C(F)(F)F)c2)c(C)c1 (10 µM),0.152,108% (inactive)
CC(C)C[C@@H](C(=O)N[C@H](C(=O)OC1CCCC1)c1ccccc1)[C@H](O)C(=O)NO [tosedostat] (10 µM),0.243,97% (inactive)
CC(C)(CO)CCCCCCC(C)(C)CO [gemcadiol] (10 µM),0.124,98.5% (inactive)
CCN1C[C@H](C)n2c(c(O)c3c(=O)n(Cc4ccc(F)c(Cl)c4)nc(C(=O)NC)c32)C1=O (10 µM),0.0188,97.5% (inactive)
OB1OCc2cc(F)ccc21 [tavaborole] (10 µM),0.00492,108% (inactive)
NCC1CC(=O)N(Cc2ccccc2)C1 (centres undefined) [nebracetam] (10 µM),0.0779,102% (inactive)
COc1cc(C[C@H](C)[C@H](C)Cc2ccc3c(c2)OCO3)ccc1O [macelignan] (10 µM),0.185,102% (inactive)
CCC(=O)c1ccc(OCC(O)CN2CCN(c3ccccc3)CC2)cc1 (centres undefined) [centpropazine] (10 µM),0.0954,93.5% (inactive)
N#Cc1ccnc(N2C(=O)CC[C@H]2C(=O)N(c2cncc(F)c2)[C@H](C(=O)NC2CC(F)(F)C2)c2ccccc2Cl)c1 [ivosidenib] (10 µM),0.219,91.5% (inactive)
CCCSc1ccc2[nH]c(NC(=O)OC)nc2c1 [albendazole] (0.833333 µM),0.0557,98% (inactive)
O=C(Nc1ccccc1)[C@]12C[C@H]1/C(=N\O)c1ccccc1O2 (10 µM),0.246,79% (inactive)
CO/N=C(\C(=O)N[C@@H]1C(=O)N2C(C(=O)[O-])=C(C[N+]3(C)CCCC3)CS[C@H]12)c1csc(N)n1 [cefepime] (10 µM),0.0622,114% (inactive)
COC(=O)N[C@@H](C)CNc1nccc(-c2cn(C(C)C)nc2-c2cc(Cl)cc(NS(C)(=O)=O)c2F)n1 [Encorafenib (LGX818)] (0.833333 µM),0.0501,95% (inactive)
CN(CCOc1ccc(-c2ccc3c(c2)OCO3)cc1C(C)(C)C)CC(=O)O (10 µM),-0.0713,102% (inactive)
COc1ccc2c(c1)[C@]13CCCC[C@@H]1[C@H](C2)N(C)CC3 [dextromethorphan] (10 µM),-0.0426,112% (inactive)
CCCN1CCN(c2ccc(C(=O)NC3(C(=O)NCC#N)CCCCC3)cc2)CC1 [balicatib] (10 µM),0.59,46% (active)
